Consider 40 molecules from PubChem BioAssay (Tox21).

Records with an inconclusive call do not appear. Entries that show only a call come without a potency. Active and inactive are the calls of the source. Calls come from the whole dose curve; as a rule, active = well fitted activation curve with a large enough effect in the repeat runs; inconclusive = weak or mixed curves; inactive = flat fitted curve, though single readings scatter.
Potency is the fitted concentration of half-maximal effect.

A short description of this assay: A CellTox Green Cytotoxicity Assay to monitor cytotoxicity in HepG2 cells - 16 hour (AID 1224876). Note: nearly all actives have a fitted effect of over 45% in size. Particulars: CellTox Green fluorescence; series mostly up to 76.8 µM. The source says:
National Center for Advancing Translational Sciences [NCATS]
NIH Chemical Genomics Center [NCGC]
U.S. Environmental Protection Agency [EPA]
National Institutes of Environmental Health Sciences [NIEHS]
National Toxicology Program [NTP]
Cell-based models are critical for drug discovery. Determining the natural cytotoxic effects resulting from test compounds is an essential research activity. A CellTox Green Cytotoxicity Assay to monitor cytotoxicity in real time of continues cell culture during 40 hours of the compound treatment was used to screen Tox21 10K library compounds in HepG2 cells. CellTox Green Cytotoxicity Assay is a nonlytic, homogeneous, biofluorescent method to measure cytotoxicity in cell culture after experimental manipulation. The assay system uses a proprietary asymmetric cyanine dye that is excluded from viable cells but preferentially stains the dead cell's DNA. […] Viable cells produce no appreciable increases in fluorescence. Therefore, the fluorescence signal produced by the binding interaction with dead cell DNA is proportional to cytotoxicity.
The mixture of HepG2 cell suspension and reagents were dispensed at 600cells/6 ul/well in 1536-well tissue culture treated black solid bottom plates using a Multidrop dispenser. After the assay plates were incubated at a 37 C/5% CO2 incubator for 5 hours, 23 nL of compounds dissolved in DMSO, positive and negative controls was transferred to the assay plate by a pintool work station. The plates were incubated at 37 C for 40 hours. The fluorescence intensity were measured at 0h, 8h, 16h, 24h, 32h and 40h time points using ViewLux plate reader during compound treatment.
As to `O=S(=O)(c1ccc(Cl)cc1)c1ccc(Cl)cc1`, the Potency result was “inactive”. On to `Cc1c(Cl)c(=O)oc2cc(OP(=O)(OCCCl)OCCCl)ccc12`, for which the Potency result is “inactive”. To `Cc1cc(C(F)(C(F)(F)F)C(F)(F)F)ccc1NC(=O)c1cccc(I)c1C(=O)NC(C)(C)CS(C)(=O)=O` belongs “inactive”; to `O=[N+]([O-])c1cc([N+](=O)[O-])c2ccccc2c1`, “inactive”; to `CCOP(=S)(OCC)OC(Cl)C(Cl)(Cl)Cl` (stereo not given), “inactive”. To `ClC1=C(Cl)[C@]2(Cl)[C@@H]3[C@@H](Cl)[C@@H](Cl)C[C@@H]3[C@@]1(Cl)C2(Cl)Cl` belongs “inactive”. Turning to `N#Cc1ccc(O)cc1`, the Potency result is “inactive”. Regarding `Clc1ccc(Oc2ccccc2)cc1`, the Potency result is “inactive”. Consider `CC(C)CC(C)(c1ccc(O)cc1)c1ccc(O)cc1`, for which the Potency was 43.8 µM (active). Take `ClCCN1CCOCC1`: the Potency entry was “inactive”. Regarding `CC(=O)Nc1ccc2c(c1)Cc1ccccc1-2`, the Potency entry is “inactive”. Under `N#CNC#N` stands “inactive”. As for `CC(=O)O[C@H]1CC[C@@]2(C)C(=CC[C@@H]3[C@@H]2CC[C@]2(C)C(=O)CC[C@@H]32)C1`, the Potency result is “inactive”. Under `C=CC(=O)OCC(COC(=O)C=C)(COC(=O)C=C)COC(=O)C=C` stands “inactive”. To `CC(O)C#N` (stereo not given) belongs “inactive”.

`CCOC(=O)CC(=O)CCl`: the Potency result was “inactive”. Consider `c1ccc(OCC2CO2)cc1` (stereo not given), for which the Potency result is “inactive”. For `Oc1cccc(-c2ccccc2)c1`, the Potency entry is “inactive”. Under `O=C(O)COc1nc(Cl)c(Cl)cc1Cl` stands 12.6 µM (active); under `O=C/C(Cl)=C(/Cl)C(=O)O`, “inactive”; under `COP(=O)(OC)SCn1c(=O)oc2cc(Cl)cnc21`, “inactive”. Take `CC(=O)/C=C/c1ccc2c(c1)OCO2`: the Potency result is “inactive”. Under `CC[C@H]1C[C@@H]2C[C@H]3c4[nH]c5ccc(OC)cc5c4CCN(C2)[C@@H]13` stands “inactive”. To `CC(C)(C)OO` belongs “inactive”. Under `COc1cc(N)c(Cl)cc1C(=O)NC1CN2CCC1CC2` (stereo not given) stands “inactive”; under `Oc1ccc(C(=C(Cl)Cl)c2ccc(O)cc2)cc1`, “inactive”.

As for `O=C(CCCN1CCC2(CC1)C(=O)NCN2c1ccccc1)c1ccc(F)cc1`, the Potency result is “inactive”. To `CCCN(CC)CC1COC2(CCC(C(C)(C)C)CC2)O1` (stereo not given) belongs “inactive”; to `CN(CCCC(=O)c1cccnc1)N=O`, “inactive”; to `N#CCc1ccc(Cl)cc1`, “inactive”. Under `CCN` stands “inactive”; under `O=C(O)C1C2CCC(O2)C1C(=O)O` (stereo not given), “inactive”.

For `[CH3][Hg][Cl]`, the Potency is 12.3 µM (active). To `COc1ccc(OC)c(C=O)c1` belongs “inactive”; to `CC1(C)CC/C(=C/c2ccc(Cl)cc2)C1(O)Cn1cncn1` (stereo not given), “inactive”; to `COc1cc(C=O)cc2c1[C@H](COC(N)=O)[C@]1(OC(C)=O)ON2C[C@H]2[C@@H]1N2C(C)=O`, “inactive”. To `C[CH2][Hg][N]1C(=O)C2C(C1=O)C1(Cl)C(Cl)=C(Cl)C2(Cl)C1(Cl)Cl` (stereo not given) belongs 6.57 µM (active); to `CCc1nn(C)c(C(=O)NCc2ccc(C(C)(C)C)cc2)c1Cl`, “inactive”; to `N#Cc1ccccc1N`, “inactive”.

On to `CN(C)S(=O)(=O)N(SC(F)(Cl)Cl)c1ccccc1`, for which the Potency is 12.3 µM (active).
